Mcl-1 Bim block – inhibitors of Bim-Mcl-1 interaction, human. Q07820. Bead-based flow cytometry, Bim peptide-Mcl-1 binding. inhibition, % at 10 µM. 0.1% of 190,000 active; in the data active = inhibition above about 40%;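 also: 0% = no compound tracer wells and 100% = peptide blocker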
Mcl1 Bid PPI – disrupts binding of human Mcl-1 to Bid peptide. TR-FRET Mcl-1/Bid-Dy647 peptide binding, 1536-well. inhibition, % at 21.7 µM. 0.97% of 220,000 active;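 active = compounds that cut the binding signal by more than half at the single screening dose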;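 also: His-tagged Mcl-1 with europium anti-His antibody binding Bid BH3 peptide; 0% = Mcl-1 plus peptide wells and 100% = peptide-only wells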
14-3-3 Bad inh – disrupts binding of bovine 14-3-3 zeta to phospho-Bad peptide | TR-FRET 14-3-3zeta/Dy647-pBad peptide displacement, 1 h | 0.71% of 220,000 active | P63103 | inhibition, % at 21.7 µM;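 active = inhibition above about 70%, limit read from the data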;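 also: 0% = full 14-3-3 plus peptide FRET controls and 100% = background without 14-3-3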
Mcl1-Noxa inh – disrupts binding of human Mcl-1 to Noxa peptide; Q07820; TR-FRET Mcl-1/Noxa peptide binding, 2 h; inhibition, % at 21.7 µM; 1.5% of 220,000 active;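 active = compounds that cut the protein-peptide binding signal by more than 50% relative to plate controls in a single-dose test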;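 also: His-tagged Mcl-1 with rhodamine Noxa BH3 peptide and terbium anti-His antibody; 0% = Mcl-1 plus Noxa peptide wells and 100% = peptide-only wells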
NCF1 inh – blocks human p47phox regulatory protein of NADPH oxidases; P14598; p47phox/p22phox peptide binding, fluorescence polarization, 2 h; inhibition, % at 24.7 µM; 0.53% of 220,000 active;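 active = inhibition above about 30%, limit read from the data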;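 also: 0% = p47phox with labelled peptide and 100% = labelled peptide alone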
Target sequence (P14598 whole entry, looked up): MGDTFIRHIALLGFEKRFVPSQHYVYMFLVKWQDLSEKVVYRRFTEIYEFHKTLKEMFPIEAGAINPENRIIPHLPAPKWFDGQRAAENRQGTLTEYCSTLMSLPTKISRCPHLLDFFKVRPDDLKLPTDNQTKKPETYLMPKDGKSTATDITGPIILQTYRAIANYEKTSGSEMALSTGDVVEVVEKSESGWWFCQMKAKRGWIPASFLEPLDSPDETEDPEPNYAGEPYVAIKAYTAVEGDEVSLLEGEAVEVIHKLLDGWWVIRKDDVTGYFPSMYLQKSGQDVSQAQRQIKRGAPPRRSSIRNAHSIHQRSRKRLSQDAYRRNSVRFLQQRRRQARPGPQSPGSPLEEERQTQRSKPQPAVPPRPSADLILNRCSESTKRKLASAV
* marks the source's active call; other numbers are inactive results; nt = no result given. Compounds with a hit are over-represented: about 3.1% of the library has one in this group of screens.

SMILES	Mcl-1 Bim block	Mcl1 Bid PPI	14-3-3 Bad inh	Mcl1-Noxa inh	NCF1 inh
O=C(c1ccc(CNS(=O)(=O)c2ccc(Br)cc2)cc1)N1CCCC1	42*	-33	-1	4	-7
COc1cnn(-c2ccccc2)c(=O)c1SCc1ccc(Cl)cc1Cl	-5	-48	-7	85*	-6
COc1cc(OC)c2c(O)c3c(c(-c4c5c(c(O)c6c(OC)cc(OC)cc46)CO[C@@H](C)[C@H]5O)c2c1)[C@H](O)[C@H](C)OC3	-4	79*	44	102*	-121
Cc1cc(C(=O)CN2C(=O)NC(CC(C)C)C2=O)c(C)n1-c1ccccc1F (stereo not drawn)	-3	-14	-12	19	-4
O=C(Nc1ccc2nc3ccccc3nc2c1)c1ccccc1	7	33	4	81*	2
COc1cc2c(cc1OC)CN(Cc1cc(OC)c(O)c(OC)c1)CC2	0	-36	-5	11	4
CCc1nc(N[C@H](C(=O)O)C(C)C)c2oc3ccccc3c2n1	nt	-8	5	-6	1
CCOC(=O)Nc1sc(=S)n(C)c1C	-3	-31	84*	17	-7
CN(C)CCCCOc1ccccc1-c1ccccc1	-3	73*	68	25	13
Cc1ccn2c(-c3n[nH]c(=S)n3C)c(C)nc2c1	-4	-52	3	54*	13
COc1ccccc1/C=C\C(=O)NCC(=O)N/N=C(\C)Cc1ccccc1	nt	1	0	-20	4
N#Cc1ccsc1NC(=O)CSc1ncnc2ccccc12	-1	-8	1	68*	-25
O=C(OCC(=O)c1ccc(Cl)s1)c1ccccn1	-8	-34	-2	-10	-16
OC(COCC1COc2ccccc2O1)CN1CCc2ccccc2C1 (stereo not drawn)	3	12	13	12	-5
O=C(NC1CCCC1)C1CC(c2ccc(F)cc2)=NO1 (stereo not drawn)	0	-13	-2	-5	60*
CCn1c(C)nc2cc(C(=O)NNC(=O)CCC3CCCC3)ccc21	0	-16	4	-7	-9
Cn1cccc1/C=N/N1CCN(c2ccccc2)CC1	0	-72	-11	8	-14
Clc1ccc(-c2nnc3sc(-c4ccc(Br)o4)nn23)cc1	2	23	-3	26	-25
COc1ccc(-c2nnc(SCc3ccccn3)n2C)cc1	6	-7	-5	2	-11
COCCCNC(=O)c1ccc2c3c(onc13)-c1ccccc1C2=O	nt	-109	0	55*	-44
CNC(=O)NC(=O)COC(=O)c1ccccc1OCc1ccccc1	-2	-13	-6	54*	-1
CCOC(=O)C1CCN(c2nc(C)cc(C)c2C#N)CC1	-3	-1	3	24	-9
COC(=O)C1=C(C(=O)OC)[C@@H]2N(C)c3ccccc3[C@@]23C[C@@H](CO)N(C(=O)NCCBr)C3=N1	nt	-29	-3	-14	-29
Cn1c(=O)c2c(O)c(C=Nc3ccc(F)cc3)c(=O)n(C)c2n(C)c1=O	nt	-9	0	-11	-8
Cc1ccc2[nH]c(=O)c(CNS(=O)(=O)c3ccccc3)c(-c3ccccc3)c2c1	-3	-6	-13	21	-12
SMILES	Mcl-1 Bim block	Mcl1 Bid PPI	14-3-3 Bad inh	Mcl1-Noxa inh	NCF1 inh
O=C(Nc1nnc(-c2cccnc2)o1)c1cccc(Cl)c1	-2	-20	-15	-45	nt
Cc1[nH]c2ccccc2c1C(c1ccncc1)N1CCC(C)CC1 (stereo not drawn)	-2	-12	-9	0	-3
CN(C)c1ccc(C(=O)/C=C/c2ccc(Br)cc2)cc1	82*	-61	5	20	7
CCc1ccccc1NS(=O)(=O)c1ccc2[nH]cc(C(=O)NC3CCCC3)c(=O)c2c1	-2	66*	26	72*	-20
O=C(NCCO)c1ccc(Cl)c(Cl)c1	0	-7	-1	13	-2
Cc1cccc(Nc2sc(C(=O)c3cc4cc(Cl)ccc4o3)c(N)c2C#N)c1	nt	66*	67	68*	6
COc1ccc(C)cc1NC(=O)C1CC(=O)OC12CCCCC2 (stereo not drawn)	0	0	-10	-10	-7
CCC1=NN2C(=N)/C(=C\c3cccn3-c3ccc(Cl)cc3)C(=O)N=C2S1	0	-25	-2	20	-2
CC(=O)OC(c1nc2ccccc2c(=O)n1C1CC2(OC1=O)c1ccccc1N1C(=O)C(C)(C)N(O)C12)C(C)C (stereo not drawn)	nt	-40	0	18	2
Cc1cc2nc(-c3ccc(SCC(=O)N4CCN(C(=O)c5ccco5)CC4)nc3)[nH]c2cc1C	1	-31	0	71*	-68
Cc1ccc(Cn2nnc3c(=O)n(CC(=O)c4ccccc4)cnc32)cc1	0	-10	6	8	-15
CCCC1(CCC)NC(=O)N(CC(=O)c2cc(C)n(-c3ccc4c(c3)OCO4)c2C)C1=O	25	51*	-5	8	-8
CN(C)c1ccc(NC(=O)/C=C/c2c(Cl)cccc2Cl)cc1	-8	9	7	83*	8
CC(C)c1c(C#N)c(N)nc(SCC(=O)c2cc3ccccc3oc2=O)c1C#N	0	-18	-1	-12	-13
COc1cccc(/C=C/C(=O)OCC(=O)Nc2ccc(N3CCOCC3)cc2)c1OC	3	-23	-15	14	3
COCCn1c(=N)c(C(=O)NCCc2ccc(OC)cc2)cc2c(=O)n3cccc(C)c3nc21	-1	nt	nt	nt	nt
C=CCn1c(SCC(=O)NCCOC)nnc1-c1cc2c(s1)CCC(CC)C2 (stereo not drawn)	-3	-7	9	-7	1
COc1cccc(C2C3=C(N=c4s/c(=C\c5ccc(OCC(=O)O)cc5)c(=O)n42)c2ccccc2CC3)c1 (stereo not drawn)	nt	22	69	71*	-34
CCCNC(=O)C1CNc2ccccc2O1 (stereo not drawn)	-6	-51	7	-14	1
NC(=O)CC(NC(=O)Cc1ccc(Cl)cc1)c1ccc(NC2CCCC2)c([N+](=O)[O-])c1 (stereo not drawn)	nt	-20	1	-10	-10
CC(/C=N/NC(=O)c1ccco1)=C\c1ccccc1	1	-12	-8	-2	7
CC(C)(C)C1CCc2c(C(=O)NNC(=O)CCC(=O)O)csc2C1 (stereo not drawn)	-6	-8	-1	104*	-4
CC(=O)N1CCc2[nH]c3ccccc3c2C1	-5	-77	-19	7	-12
CCn1c(-c2cc3c(C(F)(F)F)nn(C)c3s2)n[nH]c1=S	-2	-33	7	72*	-7
CCc1nc(NC(C)C)c2oc3ccccc3c2n1	-3	43	76*	11	-10
c1ccc(Cn2nnc3c(NCc4ccc5c(c4)OCO5)ncnc32)cc1	nt	52*	21	-15	21
CC1=C(C(=O)Nc2ccc(Cl)cc2)C(c2ccncc2)C(C#N)=C(SCC(N)=O)N1 (stereo not drawn)	1	-14	5	-9	-8
CCOC(=O)C1CCN(c2nc(N)c3c(N)nc(SCC(=O)O)cc3c2C#N)CC1	nt	-30	23	77*	-43
